From PubChem BioAssay AID1508602 (The Scripps Research Institute Molecular Screening Center, 2020)
The whole screen tested about 650,000 compounds, of which about 6,800 (1%) were called active. No stated cut-off is given here; in the data, active means activation above about 4.9%; inactive means the rest. Only a selection was taken, and actives are over-represented in it overall.

Molecular target: G-protein coupled receptor 151 (Homo sapiens) (UniProt Q8TDV0)
Assay: activates the human receptor GPR151, primary screen, cell-based, PathHunter beta-arrestin, luminescence (AID 1508602);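 further: 0% = median of compound wells and 100% = cells with positive control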
Conditions: PathHunter beta-arrestin GPR151 cells, at 11.2 µM, hits give high values

G-protein coupled receptor 151 (Homo sapiens), sequence (Q8TDV0 whole entry, looked up): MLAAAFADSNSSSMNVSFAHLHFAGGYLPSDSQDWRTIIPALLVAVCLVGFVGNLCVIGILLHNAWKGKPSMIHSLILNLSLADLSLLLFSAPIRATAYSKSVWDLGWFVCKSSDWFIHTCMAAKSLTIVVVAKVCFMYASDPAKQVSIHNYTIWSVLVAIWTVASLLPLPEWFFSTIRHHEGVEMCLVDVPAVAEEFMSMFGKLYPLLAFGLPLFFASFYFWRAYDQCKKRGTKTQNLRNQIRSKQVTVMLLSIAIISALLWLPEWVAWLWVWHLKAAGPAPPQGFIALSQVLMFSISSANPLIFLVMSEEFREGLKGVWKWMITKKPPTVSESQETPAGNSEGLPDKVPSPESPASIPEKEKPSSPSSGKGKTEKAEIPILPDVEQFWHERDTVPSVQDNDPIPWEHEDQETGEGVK

| Compound | activation |
| --- | --- |
| O=C(Cn1cnc2c(cnn2-c2ccc(F)cc2)c1=O)NCCc1ccccc1 | 0.508% (inactive) |
| CCSc1nnc(NC(=O)CSc2nc3ccccc3[nH]2)s1 | 0.0173% (inactive) |
| COc1ccc(NC(=O)c2cc3cccc(OC)c3oc2=O)cc1OC | -1.45% (inactive) |
| CCN(CC)c1nc(Nc2ccccc2)nc(N2CCOCC2)n1 | -0.263% (inactive) |
| Cc1ccc2oc(-c3cccc(NC(=O)c4ccc(F)cc4)c3)nc2c1 | 0.17% (inactive) |
| O=c1sc2sc(=S)sc2s1 | -0.693% (inactive) |
| CC(C)CC(C(=O)Nc1cccc([N+](=O)[O-])c1)N1C(=O)c2ccccc2C1=O (stereo not drawn) | 15.7% (active) |
| FC(F)(F)c1cccc(CNc2ncnc3nc(N4CCOCC4)[nH]c23)c1 | 1.38% (inactive) |
| O=C(CCCCn1c(=O)[nH]c2ccccc2c1=O)N1CCN(c2cccc(Cl)c2)CC1 | -0.11% (inactive) |
| Cc1ccc(-c2nnc(N3CCOCC3)c3ccccc23)cc1S(=O)(=O)N1CCN(C)CC1 | 5.54% (active) |
| CCn1cc(CNC(=S)Nc2cc(OC)ccc2OC)cn1 | -1.23% (inactive) |
| CC(C)CNC(=O)C(C)N(c1ccccc1)S(C)(=O)=O (stereo not drawn) | 1.91% (inactive) |
| Cc1ccc2nc(/C(C#N)=C/c3ccccc3F)[nH]c2c1 | -0.301% (inactive) |
| Cc1ccc(C)c(CN2CCC(n3nccc3NC(=O)C(C)(C)C)CC2)c1 | 5.02% (active) |
| CN(CC(=O)Nc1c(F)cccc1F)S(=O)(=O)c1ccc(Cl)cc1 | 0.4% (inactive) |
| Cc1sc2nc(Cc3ccccc3)[nH]c(=O)c2c1C | 0.303% (inactive) |
| CCOC(=O)N1CCC(N2CCC(CO)(CCOc3ccccc3)CC2)CC1 | 0.442% (inactive) |
| CCCCc1ccc(NC(=O)CN2C(=O)C(C)SC(C)C2=O)cc1 (stereo not drawn) | 6.11% (active) |
| Cc1ccc(NCC(=O)N/N=C\c2ccc(I)o2)cc1 | 5.65% (active) |
| c1ccc(Nc2cc(NCc3ccc4c(c3)OCO4)ncn2)cc1 | -0.773% (inactive) |
| COc1ccccc1N1CCN(CCNC(=O)c2ccc(F)cc2)CC1 | -2.55% (inactive) |
| CC(C)(C)OC(=O)N1CCC[C@H](Cn2cc(C(=O)O)nn2)C1 | 6.74% (active) |
| C/C(=N\Nc1nc2c(c(=O)[nH]c(=O)n2C)n1CC(C)O)c1ccc(O)cc1 (stereo not drawn) | -2.73% (inactive) |
| COc1cccc2c1OCC(CN1CCN(C3CCCCC3)C(CCO)C1)=C2 (stereo not drawn) | 2.61% (inactive) |

| Compound | activation |
| --- | --- |
| CCOc1ccc(N2C(=O)C3C4C=CC(C5CC45)C3C2=O)cc1 (stereo not drawn) | -1.25% (inactive) |
| COc1cccc(C(=O)COC(=O)c2c3c(nc4ccccc24)CCCC3)c1 | 1.21% (inactive) |
| Cc1cc(C)c2c(=O)[nH]c(SCC(=O)c3ccc(F)cc3)nc2n1 | 3.2% (inactive) |
| CC(=O)Nc1ccc(NC(=O)c2ccc3nc(Br)sc3c2)cc1 | 6.16% (active) |
| CC(=O)c1c(C)[nH]c(C(=O)CN2CCN(C(=O)c3ccccc3)CC2)c1C | 0.331% (inactive) |
| CCOc1ccc(NC(=O)NC(=O)N(C)S(C)(=O)=O)cc1 | -0.0562% (inactive) |
| Cc1cccc(NC(=O)CN2C(=O)S/C(=C\c3ccc(Br)s3)C2=O)c1 | 1.12% (inactive) |
| Cc1ccc(Cl)cc1NC(=O)CSc1nnc(-c2ccc(N)cc2)n1C | 0.746% (inactive) |
| COc1ccc(CNCc2cccn2-c2sc(C)c(C)c2C(=O)O)cc1 | 0.477% (inactive) |
| Cc1cc(C)c(/C=N/NC(=O)c2nnn(-c3nonc3N)c2CN(C)C)c(C)c1 | -0.818% (inactive) |
| O=C(NNC(=O)C1CCCN(S(=O)(=O)c2cccc(Cl)c2)C1)C1CC1 (stereo not drawn) | 0.674% (inactive) |
| COc1ccc(NC(=S)NCc2cc(C)n(C)n2)cc1OC | 2.25% (inactive) |
| CCOc1ccc(C(=O)Nc2ccc(C(=O)OC)cc2)cc1[N+](=O)[O-] | 1.51% (inactive) |
| O=C(O)CC(NS(=O)(=O)Cc1ccccc1)c1ccc(F)cc1 (stereo not drawn) | 1.1% (inactive) |
| O=C1CCC(CCC(=O)N2CCCC2)(Cc2cccc3ccccc23)N1 (stereo not drawn) | 0.278% (inactive) |
| CCN(CC)C(=O)C1CCCN(c2cc(N)nc(N)n2)C1 (stereo not drawn) | 6.79% (active) |
| COc1cccc(-c2ocnc2C(=O)Nc2ccc3nc(-c4cccnc4)oc3c2)c1 | 7.47% (active) |
| FC(F)(F)c1cccc(CNc2ccnc(N3CCOCC3)n2)c1 | 0.285% (inactive) |
| NC(=O)C1CCN(C(=O)c2ccc(C(F)(F)F)cc2)CC1 | -0.735% (inactive) |
| CC(C)(C)CN1CCC(Oc2cccc(C(=O)NCC3CC(=O)N(C4CC4)C3)c2)CC1 (stereo not drawn) | -0.301% (inactive) |
| CC1CCCC(C)N1C(=O)COC(=O)c1ccc(Cl)cc1N (stereo not drawn) | -1.01% (inactive) |
| COc1ccc(C2=NN(C(=O)CSc3nnc(CNC(=O)c4ccc(S(=O)(=O)N(C)C)cc4)n3C)C(c3ccc(C)cc3)C2)cc1 (stereo not drawn) | 1.11% (inactive) |
| CC1=NN(c2cccc(Cl)c2)C(=O)/C1=C\c1ccc(F)cc1 | -0.302% (inactive) |
| CC1CCCC(NCc2c(C(=O)O)n(Cc3ccc(F)cc3)c3ccccc23)C1C (stereo not drawn) | 0.786% (inactive) |

| Compound | activation |
| --- | --- |
| C=C(C)Cn1c(N2CCN(CCO)CC2)nc2c1c(=O)[nH]c(=O)n2C | -0.406% (inactive) |
| CNC(=O)C(NC(=O)c1ccc([N+](=O)[O-])cc1)C12CC3CC(CC(C3)C1)C2 (stereo not drawn) | 0.352% (inactive) |
| Cc1cccnc1CN1CCN(C(=O)Cn2nnnc2CN(C)C(C)C)CC1 | -1.06% (inactive) |
| Oc1ccc(-c2n[nH]c(=S)o2)cc1 | -2.2% (inactive) |
| CC(=O)N1CCN(Cc2ccc3c(c2)CN(Cc2c[nH]c4ccccc24)CCO3)CC1 | 2.78% (inactive) |
| CCCCN(C)C(=O)C1(c2ccc(OC)cc2)CCOCC1 | 0.343% (inactive) |
| COc1cccc(N2CCN(c3ncnc4c3c(-c3ccccc3)cn4-c3ccccc3)CC2)c1 | 1.89% (inactive) |
| c1ccc(-n2nnnc2NC2CCCCCC2)cc1 | -0.96% (inactive) |
| CC(=O)c1ccc(NC(=O)c2ccc(CN(c3ccc(C)c(C)c3)S(C)(=O)=O)cc2)cc1 | 5.09% (active) |
| CCCS(=O)(=O)N1CCN=C1SCc1cccc(Cl)c1 | -1.49% (inactive) |
| CCN(Cc1ccccc1)C(=O)Nc1ccc(-c2cn[nH]c2)cc1OCCN(C)C | 0.0869% (inactive) |
| CCOc1ccc(-c2nn(-c3ccccc3)cc2C2C(C(=O)OCc3ccccc3)=C(C)NC(C)=C2C(=O)OCc2ccccc2)cc1 | 1.89% (inactive) |
| COc1ccc2nc(/C(C#N)=C\c3c[nH]c4ccccc34)[nH]c2c1 | -0.394% (inactive) |
| O=C(NC(c1ccccc1)C(C(=O)c1ccccc1)C(=O)c1ccccc1)OCCc1ccccc1 (stereo not drawn) | -0.699% (inactive) |
| COc1cccc(CC2(CCC(=O)NC3CCOC(C)(C)C3)CCC(=O)N2)c1 (stereo not drawn) | 1.54% (inactive) |
| CCOC(=O)c1cnc2c(C)cc(Cl)cc2c1Nc1cccc([N+](=O)[O-])c1 | -1.43% (inactive) |
| CC(C(=O)O)c1ccc(NC(=O)OC(C)(C)C)cc1 (stereo not drawn) | -1.31% (inactive) |
| O=C(Nc1ccc(F)c(Cl)c1)/C(=C/c1cccc([N+](=O)[O-])c1)NC(=O)c1cccs1 | 0.762% (inactive) |
| Cc1nc2nc(SCc3c(F)cccc3Cl)nn2c(C)c1Cc1c(F)cccc1Cl | 0.427% (inactive) |
| COc1ccc([N+](=O)[O-])cc1NC(=O)c1cccc(Cl)c1Cl | -1.48% (inactive) |
| Cc1cc(N2CCCC2)nc(N2CCN(C(=O)c3ccccc3Cl)CC2)n1 | 0.558% (inactive) |
| COC(=O)C1=CN(Cc2ccc(F)cc2)C=C(C(=O)OC)C1c1ccc(OC)c(OC)c1 | -0.344% (inactive) |
| O=C(Cn1nnc2ccccc21)N/N=C/c1c(O)ccc2ccccc12 | 5.7% (active) |
| CC(C(=O)NCCN1CCOCC1)n1c2ccccc2c2cn[nH]c(=O)c21 (stereo not drawn) | 6.21% (active) |

| Compound | activation |
| --- | --- |
| Cc1cccc(CN2CCC(n3nccc3NC(=O)C(C)(C)C)CC2)c1 | -0.39% (inactive) |
| C#CCOc1ccc(Br)cc1/C=C1\NC(=S)N(C)C1=O | 5.86% (active) |
| CCOc1ccc(C2C(C#N)=C(N)N(c3sc4c(c3C#N)CCCC4)C3=C2C(=O)CC(C)(C)C3)cc1 (stereo not drawn) | -0.802% (inactive) |
| O=C(CN1C(=O)NC2(CCCCCC2)C1=O)Nc1ccc(S(=O)(=O)N2CCCC2)cc1 | 1.73% (inactive) |
| CSc1nc(N)nc2nc[nH]c12 | 16.2% (active) |
| CCCC(C)NS(=O)(=O)c1ccc(OCC(=O)OC)cc1 (stereo not drawn) | 0.348% (inactive) |
| CCCN1C(=O)c2ccc(C(=O)Nc3ccc(O)cc3C(=O)O)cc2C1=O | -4.67% (inactive) |
| O=C1N[C@@H](Cc2ccccc2)C(=O)N2CCN(C(=O)c3ccc(OC(F)(F)F)cc3)C[C@H]12 | -1.02% (inactive) |
| CCOCCCNC(=O)/C(C#N)=C/c1c(Oc2ccc(CC)cc2)nc2ccccn2c1=O | -7.56% (inactive) |
| C=CCN1C(=O)CC(C(=O)OC)C12CCN(C1CCN(C(=O)OCC)CC1)CC2 (stereo not drawn) | 12.8% (active) |
| Cc1nc(N2CCCC2C(=O)N2CC3CCC2C3)nc2ccccc12 (stereo not drawn) | 0.0962% (inactive) |
| COc1cc([N+](=O)[O-])ccc1NC(=S)N1CCN(S(C)(=O)=O)CC1 | 0.0846% (inactive) |
| CCN(CC)c1nc(Nc2ccccc2)nc(Nc2ccccc2)n1 | 6.59% (active) |
| COc1ccc(-c2noc(N3CCC(C(=O)NCCCOC(C)C)CC3)n2)cc1 | 2.42% (inactive) |
| COc1ccc(O)c(C(=O)/C=C/c2ccc(F)cc2)c1 | -1.75% (inactive) |
| Cn1ncc2c(NNC(=O)c3ccc(C(C)(C)C)cc3)ncnc21 | 1.02% (inactive) |
| O=C1c2cccnc2C(=O)N1CCc1ccc(S(=O)(=O)N2CCCc3ccccc32)cc1 | -2.73% (inactive) |
| COc1cc(NC(=O)CSc2ncccc2-c2nc3ccccc3[nH]2)cc(OC)c1 | -2.5% (inactive) |
| CC1(C(=O)Nc2cccc(C(F)(F)F)c2)CC2c3ccccc3C1c1ccccc12 (stereo not drawn) | 6.33% (active) |
| COc1ccc(F)c(CC2(CCC(=O)N(CCO)Cc3ccccc3)CCC(=O)N2)c1 (stereo not drawn) | -0.346% (inactive) |
| CC1CN(c2ncnc3c2c(-c2ccccc2)cn3-c2cccc(C(F)(F)F)c2)CC(C)O1 (stereo not drawn) | -1.46% (inactive) |
